Test results taken from the supplement of paper PMC11732987, “Enantioselective OTUD7B fragment discovery through chemoproteomics screening and high-throughput optimisation” (Communications Chemistry, 2025).

Legend:
Assay in all cases: log2 ratio of Biotin-Ahx-Ub-VS probe labelling (fragment/DMSO); higher = less target engagement (more negative = stronger competition), active = hit call of the paper (q ≤ 0.05, log2 ratio ≤ -1)
Conditions in all cases: compound concentration: 200 uM; treatment time: 3 h
[1] = target: T1, USP19 (UniProt O94966)
T1 sequence (whole entry): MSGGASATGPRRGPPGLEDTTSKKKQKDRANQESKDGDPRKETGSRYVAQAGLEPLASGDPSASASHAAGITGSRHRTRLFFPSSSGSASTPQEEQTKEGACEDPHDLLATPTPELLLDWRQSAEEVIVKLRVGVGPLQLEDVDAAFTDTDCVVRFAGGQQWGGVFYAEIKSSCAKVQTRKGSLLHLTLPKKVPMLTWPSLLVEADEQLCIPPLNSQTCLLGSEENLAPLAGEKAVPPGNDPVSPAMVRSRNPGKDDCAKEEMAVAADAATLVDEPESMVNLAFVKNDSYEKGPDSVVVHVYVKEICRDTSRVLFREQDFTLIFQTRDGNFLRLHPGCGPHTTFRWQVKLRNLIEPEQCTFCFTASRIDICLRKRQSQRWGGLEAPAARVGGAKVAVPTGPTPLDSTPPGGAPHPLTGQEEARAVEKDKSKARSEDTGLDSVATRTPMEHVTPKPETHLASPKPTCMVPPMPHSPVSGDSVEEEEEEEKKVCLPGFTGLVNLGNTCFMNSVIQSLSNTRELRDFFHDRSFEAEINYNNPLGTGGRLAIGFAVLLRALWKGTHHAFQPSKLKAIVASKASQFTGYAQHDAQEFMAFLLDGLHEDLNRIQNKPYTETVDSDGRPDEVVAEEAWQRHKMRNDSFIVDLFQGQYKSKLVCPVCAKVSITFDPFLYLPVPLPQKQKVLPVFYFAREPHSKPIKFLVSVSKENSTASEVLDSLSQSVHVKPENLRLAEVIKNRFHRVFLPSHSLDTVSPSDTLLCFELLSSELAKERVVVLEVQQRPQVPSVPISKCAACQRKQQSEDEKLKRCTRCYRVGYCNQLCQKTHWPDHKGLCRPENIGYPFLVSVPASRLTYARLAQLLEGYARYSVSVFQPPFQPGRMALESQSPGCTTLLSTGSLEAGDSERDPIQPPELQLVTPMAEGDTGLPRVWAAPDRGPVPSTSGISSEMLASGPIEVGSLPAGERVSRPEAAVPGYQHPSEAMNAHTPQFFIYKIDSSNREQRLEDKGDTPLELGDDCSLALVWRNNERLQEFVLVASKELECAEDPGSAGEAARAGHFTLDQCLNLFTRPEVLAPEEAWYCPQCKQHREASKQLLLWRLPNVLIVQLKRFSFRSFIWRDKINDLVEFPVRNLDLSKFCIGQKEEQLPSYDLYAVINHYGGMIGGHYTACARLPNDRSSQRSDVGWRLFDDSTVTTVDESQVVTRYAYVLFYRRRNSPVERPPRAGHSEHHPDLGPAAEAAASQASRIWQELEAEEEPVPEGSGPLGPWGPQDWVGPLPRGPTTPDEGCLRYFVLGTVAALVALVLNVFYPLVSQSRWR
How it was run: (§1)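 HEK293T lysate, 495 µg per sample in Tris/CHAPS/IGEPAL buffer with protease inhibitors, was treated in triplicate with fragment at 200 µM or vehicle for 3 h and then with Biotin-Ahx-Ub-VS at 0.5 µM final for 1 h. Labelled DUBs were NeutrAvidin-enriched, digested with LysC and trypsin, and run by diaPASEF LC-MS/MS. Spectronaut label-free quantities were global-median-normalised, and values are average log2 fragment/vehicle ratios by unpaired t-test on proteins with ≥2 unique peptides.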

[2] = target: T2, USP22 (UniProt Q9UPT9)
T2 sequence (whole entry): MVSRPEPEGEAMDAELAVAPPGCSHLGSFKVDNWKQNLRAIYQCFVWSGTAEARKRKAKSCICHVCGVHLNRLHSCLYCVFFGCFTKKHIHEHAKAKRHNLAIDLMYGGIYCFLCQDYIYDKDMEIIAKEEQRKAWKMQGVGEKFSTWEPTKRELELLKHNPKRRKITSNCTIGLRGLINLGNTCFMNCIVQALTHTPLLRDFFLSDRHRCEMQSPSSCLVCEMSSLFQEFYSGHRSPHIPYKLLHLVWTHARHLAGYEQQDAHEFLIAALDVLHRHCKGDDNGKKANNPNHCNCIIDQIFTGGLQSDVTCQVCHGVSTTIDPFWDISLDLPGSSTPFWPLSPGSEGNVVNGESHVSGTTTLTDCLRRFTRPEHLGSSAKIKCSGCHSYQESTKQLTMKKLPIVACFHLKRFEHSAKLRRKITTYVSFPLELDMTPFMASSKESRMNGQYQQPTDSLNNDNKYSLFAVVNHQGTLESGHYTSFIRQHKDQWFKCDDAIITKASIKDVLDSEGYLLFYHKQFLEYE
How it was run: as §1

[3] = target: USP24 (UniProt Q9UPU5)
How it was run: as §1

[4] = target: T3, USP25 (UniProt Q9UHP3)
T3 sequence (whole entry): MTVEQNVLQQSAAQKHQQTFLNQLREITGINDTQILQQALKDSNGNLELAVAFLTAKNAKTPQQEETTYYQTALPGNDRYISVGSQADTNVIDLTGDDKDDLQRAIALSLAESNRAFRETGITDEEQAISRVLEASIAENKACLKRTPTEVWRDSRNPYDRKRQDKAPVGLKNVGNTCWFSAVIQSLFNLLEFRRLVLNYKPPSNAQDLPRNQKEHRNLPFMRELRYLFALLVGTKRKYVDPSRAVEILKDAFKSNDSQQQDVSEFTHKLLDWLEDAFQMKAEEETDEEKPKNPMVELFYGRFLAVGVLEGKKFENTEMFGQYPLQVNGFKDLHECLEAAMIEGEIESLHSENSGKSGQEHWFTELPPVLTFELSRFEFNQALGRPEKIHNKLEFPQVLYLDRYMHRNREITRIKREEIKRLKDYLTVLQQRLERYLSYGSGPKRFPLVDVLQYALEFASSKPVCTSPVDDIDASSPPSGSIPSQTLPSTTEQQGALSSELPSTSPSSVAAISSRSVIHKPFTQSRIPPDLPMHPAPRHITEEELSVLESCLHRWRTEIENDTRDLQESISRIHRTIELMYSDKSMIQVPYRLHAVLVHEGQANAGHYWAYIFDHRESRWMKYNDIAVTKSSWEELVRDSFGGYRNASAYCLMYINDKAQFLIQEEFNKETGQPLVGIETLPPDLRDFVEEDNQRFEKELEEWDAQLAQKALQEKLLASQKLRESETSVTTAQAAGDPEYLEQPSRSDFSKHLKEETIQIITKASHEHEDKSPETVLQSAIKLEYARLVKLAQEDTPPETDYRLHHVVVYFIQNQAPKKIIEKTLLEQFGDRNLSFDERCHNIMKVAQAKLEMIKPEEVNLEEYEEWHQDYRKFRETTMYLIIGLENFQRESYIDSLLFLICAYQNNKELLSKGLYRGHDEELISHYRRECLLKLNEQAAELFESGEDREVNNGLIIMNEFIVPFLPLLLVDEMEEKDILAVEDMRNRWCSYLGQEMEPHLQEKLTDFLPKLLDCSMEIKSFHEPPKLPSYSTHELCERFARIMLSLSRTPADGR
How it was run: as §1

[5] = target: T4, USP28 (UniProt Q96RU2)
T4 sequence (whole entry): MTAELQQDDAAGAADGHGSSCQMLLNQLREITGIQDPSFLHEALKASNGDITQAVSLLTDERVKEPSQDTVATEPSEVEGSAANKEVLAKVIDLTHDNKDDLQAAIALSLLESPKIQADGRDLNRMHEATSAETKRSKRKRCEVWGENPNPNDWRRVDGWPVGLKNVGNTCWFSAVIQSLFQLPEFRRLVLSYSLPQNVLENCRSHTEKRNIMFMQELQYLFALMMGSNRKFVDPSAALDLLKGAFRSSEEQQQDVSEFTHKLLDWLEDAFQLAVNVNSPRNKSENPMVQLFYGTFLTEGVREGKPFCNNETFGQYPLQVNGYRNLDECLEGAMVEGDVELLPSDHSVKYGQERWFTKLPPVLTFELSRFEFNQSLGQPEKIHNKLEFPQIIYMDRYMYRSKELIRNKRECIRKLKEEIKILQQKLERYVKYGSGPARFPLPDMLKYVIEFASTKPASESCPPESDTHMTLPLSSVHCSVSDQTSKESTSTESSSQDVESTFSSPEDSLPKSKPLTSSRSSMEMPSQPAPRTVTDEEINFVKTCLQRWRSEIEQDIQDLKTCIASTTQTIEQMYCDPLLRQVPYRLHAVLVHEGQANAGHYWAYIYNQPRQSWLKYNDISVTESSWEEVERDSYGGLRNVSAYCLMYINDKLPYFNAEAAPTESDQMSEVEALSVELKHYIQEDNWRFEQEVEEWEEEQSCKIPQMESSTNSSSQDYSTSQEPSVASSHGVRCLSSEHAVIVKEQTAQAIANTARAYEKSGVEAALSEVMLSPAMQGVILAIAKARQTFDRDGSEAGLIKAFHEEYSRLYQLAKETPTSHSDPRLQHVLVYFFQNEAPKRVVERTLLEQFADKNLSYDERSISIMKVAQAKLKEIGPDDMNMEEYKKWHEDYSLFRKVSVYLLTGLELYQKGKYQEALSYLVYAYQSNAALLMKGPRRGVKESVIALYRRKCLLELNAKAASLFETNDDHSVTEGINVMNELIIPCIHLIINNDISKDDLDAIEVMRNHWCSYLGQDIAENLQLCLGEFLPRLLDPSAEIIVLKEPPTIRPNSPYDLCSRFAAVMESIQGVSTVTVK
How it was run: as §1

Measured: log2 ratio of Biotin-Ahx-Ub-VS probe labelling

Sequence of USP24 (Q9UPU5 whole entry): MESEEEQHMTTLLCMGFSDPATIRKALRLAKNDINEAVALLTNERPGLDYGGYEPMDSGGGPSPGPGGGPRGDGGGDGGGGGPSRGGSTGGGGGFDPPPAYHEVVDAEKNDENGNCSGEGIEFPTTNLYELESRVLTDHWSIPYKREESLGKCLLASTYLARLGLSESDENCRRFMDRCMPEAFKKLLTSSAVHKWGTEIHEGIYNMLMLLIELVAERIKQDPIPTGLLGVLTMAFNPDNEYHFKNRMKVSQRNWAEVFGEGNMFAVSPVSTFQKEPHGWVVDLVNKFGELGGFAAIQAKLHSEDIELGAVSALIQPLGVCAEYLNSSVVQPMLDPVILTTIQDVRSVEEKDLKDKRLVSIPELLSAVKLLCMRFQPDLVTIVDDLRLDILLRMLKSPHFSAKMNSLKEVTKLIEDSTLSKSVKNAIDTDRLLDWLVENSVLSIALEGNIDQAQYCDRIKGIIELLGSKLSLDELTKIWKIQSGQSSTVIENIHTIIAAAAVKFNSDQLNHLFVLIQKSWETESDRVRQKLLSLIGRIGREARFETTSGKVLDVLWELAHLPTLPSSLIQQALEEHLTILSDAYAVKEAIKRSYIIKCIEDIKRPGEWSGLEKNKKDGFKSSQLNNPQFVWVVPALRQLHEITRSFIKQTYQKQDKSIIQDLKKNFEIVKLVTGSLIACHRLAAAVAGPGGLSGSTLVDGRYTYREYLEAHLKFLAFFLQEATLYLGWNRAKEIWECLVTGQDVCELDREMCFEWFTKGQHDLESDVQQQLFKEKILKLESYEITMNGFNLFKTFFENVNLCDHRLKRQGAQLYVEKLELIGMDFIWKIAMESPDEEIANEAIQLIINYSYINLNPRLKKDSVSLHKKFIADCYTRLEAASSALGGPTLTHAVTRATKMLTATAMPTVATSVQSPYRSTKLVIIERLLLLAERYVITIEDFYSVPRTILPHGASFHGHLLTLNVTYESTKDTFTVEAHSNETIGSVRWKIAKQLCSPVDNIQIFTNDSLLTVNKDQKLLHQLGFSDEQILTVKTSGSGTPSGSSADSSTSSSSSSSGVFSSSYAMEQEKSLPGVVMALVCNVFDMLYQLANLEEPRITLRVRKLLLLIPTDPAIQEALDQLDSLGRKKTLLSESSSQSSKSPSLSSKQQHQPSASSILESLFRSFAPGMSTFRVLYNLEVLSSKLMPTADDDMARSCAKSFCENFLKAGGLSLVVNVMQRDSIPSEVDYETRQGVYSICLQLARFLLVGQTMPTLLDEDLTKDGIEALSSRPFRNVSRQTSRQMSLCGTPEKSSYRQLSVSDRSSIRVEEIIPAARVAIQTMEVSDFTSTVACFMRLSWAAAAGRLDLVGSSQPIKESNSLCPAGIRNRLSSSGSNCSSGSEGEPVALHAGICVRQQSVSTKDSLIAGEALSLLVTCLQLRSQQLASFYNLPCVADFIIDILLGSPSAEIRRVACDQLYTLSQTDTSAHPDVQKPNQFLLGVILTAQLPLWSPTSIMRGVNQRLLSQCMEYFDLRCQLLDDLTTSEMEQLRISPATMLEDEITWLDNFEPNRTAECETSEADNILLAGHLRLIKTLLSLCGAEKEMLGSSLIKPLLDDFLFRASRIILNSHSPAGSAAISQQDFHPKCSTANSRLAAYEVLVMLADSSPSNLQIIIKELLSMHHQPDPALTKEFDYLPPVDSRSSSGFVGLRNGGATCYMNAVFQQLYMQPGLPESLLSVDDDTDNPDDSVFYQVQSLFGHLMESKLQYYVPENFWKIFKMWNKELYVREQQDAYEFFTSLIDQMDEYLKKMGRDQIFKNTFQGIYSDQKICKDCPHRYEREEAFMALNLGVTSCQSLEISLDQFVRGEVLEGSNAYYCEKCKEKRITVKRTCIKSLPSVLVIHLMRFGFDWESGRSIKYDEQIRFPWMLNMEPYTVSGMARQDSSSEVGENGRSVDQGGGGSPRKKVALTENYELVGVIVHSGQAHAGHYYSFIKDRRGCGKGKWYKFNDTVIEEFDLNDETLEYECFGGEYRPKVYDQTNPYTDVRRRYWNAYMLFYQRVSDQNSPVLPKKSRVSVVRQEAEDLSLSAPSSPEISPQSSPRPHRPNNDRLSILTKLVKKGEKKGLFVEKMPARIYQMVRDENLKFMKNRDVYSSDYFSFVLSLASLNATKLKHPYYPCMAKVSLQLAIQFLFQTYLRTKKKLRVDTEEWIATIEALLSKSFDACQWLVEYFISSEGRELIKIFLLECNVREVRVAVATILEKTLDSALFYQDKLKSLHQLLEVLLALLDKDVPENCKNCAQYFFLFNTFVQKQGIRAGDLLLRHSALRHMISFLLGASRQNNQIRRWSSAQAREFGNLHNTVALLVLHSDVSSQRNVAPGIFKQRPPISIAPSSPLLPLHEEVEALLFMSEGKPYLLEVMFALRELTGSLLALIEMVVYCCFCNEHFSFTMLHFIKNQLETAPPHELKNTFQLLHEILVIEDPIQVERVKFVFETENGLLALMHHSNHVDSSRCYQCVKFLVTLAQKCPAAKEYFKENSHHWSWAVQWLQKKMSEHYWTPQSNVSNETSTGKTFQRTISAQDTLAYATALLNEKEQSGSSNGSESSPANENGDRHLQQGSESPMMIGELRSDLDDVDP

Cc1cccc(C(CNC(=O)CCl)N2CCOCC2)c1.Cl (stereo not given)
inactive: [1] 0.101 | [2] -0.00636 | [3] 0.135 | [4] -0.355 | [5] -0.0645
